Assay results published in the supplement of paper PMC6555819.

How the values were obtained:
Test in all cases: PBM binding z-score (relative to random genomic background probes); higher = stronger binding; sequences stand for … in GC…GCGATTGACAGCGTAGAATGAAGG
[1] = tested on: RARb homodimer (NR concentration 270 nM)
In short: (§1)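 Random background probes are the reference for binding z-scores. These scores derive from regression-normalized fluorescence on custom Agilent 4×180K protein-binding microarrays incubated 1 h with ligand-free nuclear receptor dimers. Binding was detected with antibodies against each partner (one per run).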

[2] = tested on: RARg:RXRa (NR concentration 270 nM, RXRa partner concentration 90 nM)
In short: as §1

[3] = tested on: RARg homodimer (NR concentration 270 nM)
In short: as §1

[4] = tested on: RXRa DBDmut IVT, anti-RXR (DBD mutation: RXRa K156A/R161A, NR concentration 90 nM)
In short: as §1

[5] = tested on: RXRa homodimer (NR concentration 180 nM)
In short: as §1

[6] = tested on: THRa:RXRa (NR concentration 90 nM, RXRa partner concentration 90 nM)
In short: as §1

[7] = tested on: THRa homodimer (NR concentration 90 nM)
In short: as §1

[8] = tested on: VDR:RXRa (NR concentration 270 nM, RXRa partner concentration 90 nM)
In short: as §1

[9] = tested on: VDR homodimer (NR concentration 270 nM)
In short: as §1

| Sequence | PBM binding z-score [1] | PBM binding z-score [2] | PBM binding z-score [3] | PBM binding z-score [4] | PBM binding z-score [5] | PBM binding z-score [6] | PBM binding z-score [7] | PBM binding z-score [8] | PBM binding z-score [9] |
| --- | --- | --- | --- | --- | --- | --- | --- | --- | --- |
| TCTTGTAGATCAAGCGGGTTAAGAAAGCCTGAGT | 0.106 | -0.294 | -0.546 | 0.628 | 0.204 | 0.221 | -0.488 | 0.54 | -0.0254 |
| GCATATAGGTAATACAAGGTGAAAGTCCGATTGT | 1.03 | 0.625 | 0.545 | 0.387 | 0.694 | 4.31 | 1.08 | 0.299 | 0.356 |
| ATACGTAGGTTAAGGGTCATTCAGGTTGGTTCGC | 4.06 | 5.01 | 3.58 | 2.11 | 6.29 | 3.72 | 1.6 | 5.82 | 4.36 |
| AGAATGAGGATAAGATCAGGGAAACAGAATACAT | -0.0231 | 0.224 | 0.322 | -0.458 | 0.578 | 1.42 | 0.69 | -0.0497 | -0.103 |
| GCATACAGGTAATACAAGGTGAAAGTCCGATTGT | 1.04 | 0.773 | 0.617 | 0.25 | 0.894 | 4.17 | 1.16 | 0.492 | 0.161 |
| CATACAAGGTCAGCTAGGCCAGAGTAGGGACGGC | 3.83 | 5.19 | 5.79 | 2.04 | 4.4 | 3.54 | 1.97 | 3.81 | 1.65 |
| CTCGAAAGGTCGCGCTCAGGTGAGTATACCAAAC | 3.47 | 5.54 | 4.9 | 2.28 | 5.79 | 4.23 | 1.01 | 3.55 | 1.35 |
| TAGACTAGGTCATGCGGGCCAGTATAGTGTCGGC | 2.66 | 3.38 | 4.13 | 0.0121 | 2.73 | 2.84 | 0.705 | 2.46 | 0.756 |
| CGAACTAGGTCAGAACAGGACAGGGAAGGATGAT | 2.37 | 2.58 | 2.91 | 0.62 | 1.26 | 3.92 | 0.578 | 0.511 | 0.472 |
| GGAACGAGGGCAAATTGATAGCAGAGTTTGATGG | 1.18 | 1.48 | 1.67 | 2.21 | 1 | 0.906 | -0.171 | 0.922 | 1.31 |
| ATCTCTAGGTAAAGTTCAGTGCAAGATCGATAGA | 2.68 | 2.49 | 2.87 | 1.39 | 1.4 | 1.5 | 0.256 | 1.87 | 2.47 |
| GGAACGAGGGTAAGTTGATAGCAGAGTTTGATGG | 0.494 | 0.154 | 0.437 | 0.818 | 0.178 | 0.12 | -0.196 | -0.217 | 0.755 |
| CCTCGGAGGACAGAAGGTCAGAGATGTCCGCTTT | 3.39 | 3.26 | 3.21 | -0.0318 | 1.74 | 2.05 | -0.116 | 1.28 | 0.382 |
| CCTAGGAGGCCAGGGTCACTCAAGCATTTCGCTT | 2.95 | 2.9 | 2.55 | -0.274 | 3.08 | 2.8 | 0.866 | 2.44 | 1.02 |
| CTCGAATGGTCGTGCTCAGGTGAGTATACCAAAC | 0.249 | -0.157 | -0.12 | -0.0041 | -0.189 | 1.11 | 0.835 | -0.155 | -0.378 |
| CAAACTAGGTCGAGGTCAAAGTCGGTTTGTGCCA | 4.43 | 5.24 | 4.79 | 2.93 | 5.63 | 4.31 | 3.49 | 5.52 | 5.19 |
| TGAATGAGGTTAGAAGATCAGGGAACGTTGCAAA | 0.0495 | 0.98 | 0.936 | -0.437 | 1.17 | 1.13 | -0.107 | 0.0983 | -0.169 |
| GCTGGTTGGTCAGTAAAAGGTCACACACCGGTCG | 5.18 | 5.81 | 5.42 | 0.18 | 5.73 | 3.5 | 2.21 | 4.02 | 2.29 |
| TCATATAGGTAAAGGTAAAAGTCGAACGATATGA | 0.156 | 0.701 | 0.679 | 0.705 | 1.11 | 0.531 | -0.456 | 0.657 | -0.0631 |
| ACTCGGAGGACAATGGTCAGAGCTACGCCAGTGA | 0.454 | 0.217 | 0.925 | 0.216 | -0.0471 | 0.235 | -0.526 | -0.697 | -0.36 |
| TCGCCTAGGTCAGATCGGGCCAGTATACGCTATA | 2.21 | 2.39 | 3.24 | 0.643 | 1.38 | 3.98 | 0.0988 | 0.717 | -0.139 |
| ATCTCTAGGTTACCAAGTTCAGTGAATGCCGAAC | 2.58 | 1.88 | 1.79 | 1.48 | 1.26 | 1.97 | 1.14 | 5.85 | 3.3 |
| CCTGCTAGGTGATGGTCAGCTAATCTACAGTATG | -0.121 | -0.189 | 0.108 | -0.024 | -0.424 | -0.498 | -0.545 | -0.759 | -0.612 |
| CATACAGAGTCAGCTAGGCCAGAGTAGGGACGGC | -0.0712 | -0.273 | 0.105 | -0.231 | -0.193 | -0.152 | -0.18 | -0.518 | -0.481 |
| ATATGTAAGTTACATCCGGGTCATTCAGGCTATG | 2.56 | 1.71 | 1.21 | 1.07 | 2.15 | 3.43 | 2.33 | 3.56 | 3.16 |
| TCGAGTAGGTTACTAATGGGGCATTCAGCTTTCT | 0.14 | 0.367 | 0.0579 | 0.272 | 0.291 | -0.11 | -0.967 | 0.0839 | -0.245 |

| Sequence | PBM binding z-score [1] | PBM binding z-score [2] | PBM binding z-score [3] | PBM binding z-score [4] | PBM binding z-score [5] | PBM binding z-score [6] | PBM binding z-score [7] | PBM binding z-score [8] | PBM binding z-score [9] |
| --- | --- | --- | --- | --- | --- | --- | --- | --- | --- |
| CCTACTGGGACATTCAGAGGTCATTGATCATATG | 4.09 | 3.72 | 3.06 | 1.77 | 4.05 | 3.38 | 1.9 | 4.18 | 4.08 |
| AGTCAAAGTTCTCTAGGTAACGTAAGATTCAGCT | 0.137 | 0.139 | 0.523 | 0.597 | 0.0862 | 0.903 | 0.459 | -0.0211 | 0.273 |
| CGTCCAAGATCAGAGAGGTCAGTGAATGCCGAGT | 3.9 | 2.95 | 3 | 0.949 | 2.5 | 2.64 | 0.926 | 3.82 | 2.37 |
| TCATATAGGTAAATGGTGAAAGTCGGTGTGGTAA | 0.19 | 0.0436 | -0.12 | 1.83 | 0.476 | 0.0433 | 0.202 | 0.561 | 0.415 |
| TGTCAAAGTTCAAAGGTAACCTAAGTATCCACAC | 3.92 | 6.15 | 5.71 | 4.52 | 7.11 | 3.64 | 0.627 | 5.12 | 3.92 |
| ACTTACGGGTCAGCGAGGTTATAGCACGCGTATA | 3.53 | 4.79 | 4.61 | 1.45 | 4.69 | 3.83 | 1.06 | 6.97 | 2.44 |
| ACTTACGGGTCAACGAGGTTATAGCTCGCGTATA | 3.51 | 5.67 | 5 | 2.85 | 5.91 | 4.18 | 1.02 | 7.8 | 3.7 |
| GCTGCTAGGTCAACTGATGGGCAGCTAAAGCTCG | 3 | 4.73 | 5.5 | 1.45 | 2.89 | 2.68 | 0.684 | 1.09 | -0.378 |
| GCTCGGAGGACAGGGTCAGAGCTTTGTCCGTAGA | 2.28 | 2.42 | 2.37 | 0.265 | 2.69 | 2.4 | 0.321 | 1.08 | 0.212 |
| CCTAGTTGGTCAGGAGGTCACACAACGGATATGA | 4.4 | 5.09 | 4.4 | 0.815 | 4.82 | 3.56 | 2.25 | 3.97 | 2.5 |
| GCAGACAGGTGAAACGCTGGTAACTCAGGGTGGC | -0.219 | 0.167 | -0.138 | -0.318 | 0.612 | 0.209 | -0.645 | -0.466 | -0.838 |
| CCTACTGCGCCAAAGGTCATTGATTCCAATGCTC | 4.88 | 5.4 | 4.69 | 2.16 | 6.21 | 3.46 | 1.9 | 4.85 | 3.56 |
| TCGTGTAGATCAAGCAGGTTAAGAAAGCCTGAGT | -0.0651 | -0.125 | -0.344 | 0.445 | 0.247 | 0.168 | -0.744 | 0.56 | -0.0255 |
| CGTCAAAGTTCAACTAAGGTAACATAAAGCACGC | 4.23 | 5.98 | 6.47 | 4.9 | 5.01 | 5.25 | 1.77 | 4.72 | 3.89 |
| AGAATGAGGTTAGACGTAGATCAGGGAAGAAAGT | 0.932 | 0.987 | 0.859 | 0.209 | 1.17 | 1.55 | 0.554 | 0.639 | 0.591 |
| TCATATAGGTAAAGTTGAAAGTCGAACGATATGA | 0.521 | 0.699 | 0.882 | 1.02 | 1.15 | 0.311 | -0.665 | 0.583 | 0.121 |
| CGAACTAGGTCAGAACAGGACAGTGACGGATGAT | 2 | 2.38 | 3.42 | 0.578 | 1.31 | 3.31 | 0.199 | 0.542 | 0.168 |
| AATACAGGGTCACTAGCCCAGAGTAGGTACGAAT | 2.95 | 4.82 | 4.62 | 2.61 | 5.17 | 3.22 | 1.13 | 4 | 2.21 |
| ACTATTAGTTGGCTTAGGGCAACCGATACGACGC | 0.69 | 0.504 | 0.733 | 0.512 | 0.326 | 0.788 | 0.529 | 0.158 | 0.021 |
| TAGCCTAGGGCATTGGGCCAGTATAGTACGCATC | 0.542 | 0.434 | 1.21 | -0.706 | 0.0585 | -0.328 | -0.611 | -0.414 | -0.306 |
| TCGAGTATGTTAGTCGGGGCATTCAGCCAACATA | -0.183 | -0.172 | -0.574 | 0.723 | -0.06 | 0.102 | -0.431 | 0.158 | 0.226 |
| TCTCGCAGGACACGAAGGTCAGAGCTTTCCAGAG | 3.18 | 2.44 | 2.34 | 0.886 | 1.96 | 2.4 | 0.377 | 1.57 | 0.357 |
| ATATGTAGGTTAAGGTTCATTCAGGTTGGTTCGC | 2.18 | 2.48 | 1.47 | 3.2 | 3.38 | 2.49 | 1.4 | 5.06 | 6.72 |
| CCTAACGGGTCACGAGGTTATAGCACGACGAGCG | 3.65 | 5.84 | 4.93 | 1.5 | 6.09 | 3.44 | 0.791 | 4.74 | 1.91 |
| AATACAGGGTTATCGTAGGCCAGAGTACGCACAG | 1.09 | 1.52 | 1.11 | 0.484 | 2.28 | 3.61 | 0.15 | 1.61 | 1.12 |
| CTCGAAAGGTCGGTTGAGGTGAATATACGGATAA | 2.32 | 2.98 | 2.77 | 0.545 | 2.5 | 5.06 | 1.58 | 2.79 | 0.52 |
